In PubChem BioAssay AID602438 (Sanford-Burnham Center for Chemical Genomics, 2012):
About 3,100 (0.86%) of roughly 360,000 compounds were called active. This excerpt belongs to a sample that is enriched for actives. Unmarked numbers belong to inactive results.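 Rule for the calls: active = inhibition or corrected inhibition above about 18%, plus a signal ratio from 0.5 to 1.5 (limit read from the data, passing the limit was not always enough); inactive = the rest.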

Target: Neuropilin-1 (Homo sapiens) (UniProt O14786)
Assay: modulators of CendR peptide binding to NRP-1, primary screen, biochemical, fluorescence polarization, uHTS (AID 602438)
Conditions: FAM-RPARPAR peptide binding to NRP-1, fluorescence polarization; at 25 µM; hits give high values

Neuropilin-1 (Homo sapiens), sequence (O14786 whole entry, looked up): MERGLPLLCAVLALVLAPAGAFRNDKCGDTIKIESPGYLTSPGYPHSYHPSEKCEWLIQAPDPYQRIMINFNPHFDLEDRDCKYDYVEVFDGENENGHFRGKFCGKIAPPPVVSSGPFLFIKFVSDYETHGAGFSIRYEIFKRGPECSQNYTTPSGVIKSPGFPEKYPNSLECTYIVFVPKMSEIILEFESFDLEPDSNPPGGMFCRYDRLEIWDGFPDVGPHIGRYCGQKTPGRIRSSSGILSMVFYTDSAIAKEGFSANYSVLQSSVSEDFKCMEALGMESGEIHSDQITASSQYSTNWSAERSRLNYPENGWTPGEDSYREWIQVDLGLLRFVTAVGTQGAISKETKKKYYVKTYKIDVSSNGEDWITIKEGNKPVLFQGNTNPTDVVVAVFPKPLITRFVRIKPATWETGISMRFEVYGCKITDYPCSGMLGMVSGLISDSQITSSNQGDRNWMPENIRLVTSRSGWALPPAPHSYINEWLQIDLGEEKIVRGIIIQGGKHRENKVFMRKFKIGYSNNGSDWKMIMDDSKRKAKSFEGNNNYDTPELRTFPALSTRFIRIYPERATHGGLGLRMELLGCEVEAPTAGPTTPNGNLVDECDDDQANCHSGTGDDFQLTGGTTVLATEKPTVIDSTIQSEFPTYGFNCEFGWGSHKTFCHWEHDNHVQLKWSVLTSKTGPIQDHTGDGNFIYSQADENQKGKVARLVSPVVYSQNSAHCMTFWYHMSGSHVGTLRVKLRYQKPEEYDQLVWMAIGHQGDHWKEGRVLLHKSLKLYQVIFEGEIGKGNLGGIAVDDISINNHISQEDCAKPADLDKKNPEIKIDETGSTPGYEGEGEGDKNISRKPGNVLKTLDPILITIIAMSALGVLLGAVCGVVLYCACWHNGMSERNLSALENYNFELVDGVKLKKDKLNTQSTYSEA

Compound | inhibition
Cc1ccc(S(=O)(=O)N(C)c2ccc(OCC(=O)OCc3ccc(C#N)cc3)cc2)cc1 | -6.5%
COc1ccc(COC(=O)c2ccc(Cl)c(S(=O)(=O)N3CCOCC3)c2)cc1F | -7.6%
COc1ccc(CC(=O)OC(C)C(=O)Nc2ccc(S(N)(=O)=O)cc2)cc1 (stereo unspecified) | -4.6%
CCOC(=O)Nc1sc(C(=O)N(C)C)c(C)c1C(=O)OCC | 26.1% (active)
CC(NCCO)C(=O)C12CC3CC(CC(C3)C1)C2 (stereo unspecified) | 6.1%
CC(NCc1ccccc1OC1CCCC1)c1ccccc1 (stereo unspecified) | -0.1%
O=C(OCc1ccc([N+](=O)[O-])cc1)c1ccccn1 | 28.2% (active)
Cc1ccc(C)c(NC(=O)C(c2ccccc2)N2CCN(CC(=O)NC3CC3)CC2)c1 (stereo unspecified) | -1.3%
O=C(NC(=O)c1ccccc1N1CCCCC1)Nc1ccc(Br)cc1 | 5.9%
O=C(CSc1ccc(-c2ccc(-n3cccn3)cc2)nn1)Nc1ccc([N+](=O)[O-])cc1 | 15.2%
CCOC(=O)C1(C)CCCN(C(=O)c2ccc(N(C)C)cc2)C1 (stereo unspecified) | -8.3%
C/C=N/NC(=O)CCCC(=O)N/N=C/C | 15%
COc1ccc(C(=O)COC(=O)COc2ccc(C)c(C)c2)cc1 | 33.9% (active)
CN(CCCNC(=O)CN1C(=O)CC(C)(C)S(=O)(=O)c2ccccc21)C1CCCCC1 | 12.4%
Cc1cccc(N2CCN(C(=O)c3cnn4c(C(F)F)cc(-c5ccccc5)nc34)CC2)c1C | 3.9%
CC[C@]12c3[nH]c4ccc(Cl)cc4c3CCN1C(=O)[C@@H](CC(=O)NCCCOC)C[C@@H]2C(=O)N1CCN(C(=O)c2ccco2)CC1 | 0.7%
O=C(CCN1CCCO1)N1CCCC(N2CCN(c3cccc(C(F)(F)F)c3)CC2)C1 (stereo unspecified) | 10.2%
O=C1CCC(Cc2ccccc2)N1 (stereo unspecified) | -7%
CC(=O)/C(=N\Nc1ccc(Cl)cc1Cl)Sc1cccc2cccnc12 | 61.1% (active)
CN(C(=O)C1CCN(c2ncnc3c2nc2n3CCCCC2)CC1)C1CCCCC1 | 18.4% (active)
COc1cccc(C2/C(=C(/O)c3ccc(F)cc3)C(=O)C(=O)N2CCN(C)C)c1 (stereo unspecified) | 4%
N#C/C=C\Oc1ccc(Cl)cc1N | -3.7%
Cc1ccn2c(c1)nc(=O)c1cc(S(=O)(=O)N3CCC(C)CC3)ccc12 | -3.9%
COC(=O)C1[C@H]2SC(C)(C)C(C(=O)OC)N2C(=O)N1Cc1nc2ccccc2s1 (stereo partly specified) | 4.5%

Compound | inhibition
Cc1cccc(OCC(=O)NC2CC(C)(C)NC(C)(C)C2)c1 | -1.1%
CC(=O)Nn1cc2c(=O)n(C)c(=O)n(C)c2c1 | -0.7%
Cc1ccc(OCc2nnc(NC(=O)OCC(C)C)s2)cc1 | 19.5% (active)
COc1ccc(C(C(=O)NCc2ccccc2)n2c(=O)c(-c3ccccc3)nc3ccccc32)cc1 (stereo unspecified) | -0.4%
C=CCOc1nc2c(c(=O)n(C)c(=O)n2C)n1Cc1ccc(Cl)cc1Cl | 7.1%
CCOc1ccc(S(=O)(=O)NCCC(=O)NCC(C)(C)N2CCOCC2)cc1 | -3.6%
CCOC(=O)[C@]12CCC=C1N(Cc1ccccc1)C(=O)[C@H](CC(=O)N1CCCC1)C2 | -23.1%
O=C(CSCc1c(F)cccc1Cl)NCC1CCCO1 (stereo unspecified) | -9.5%
CN=C(c1ccccc1)c1c(C)cccc1C | 1.9%
CC1CCCC(N2CCN(C(=O)c3ccc(F)cc3)CC2)C1 (stereo unspecified) | 1.1%
COc1ccc(CN2C3CCCC2CC(NC(=O)c2cccc(F)c2)C3)cc1 (stereo unspecified) | -2.7%
CCN(CC)CCN1C(=O)C2C(C(=O)Nc3ccc(Br)cc3)C3C=CC2(O3)C1C(=O)NC1CCCCC1 (stereo unspecified) | 10%
CC(=O)c1c(N)n(C)c(=O)n(C)c1=O | 5.8%
CC1CCCN(C(=O)c2ccc3c(c2)C(=O)N(CCC2=CCCCC2)C3=O)C1 (stereo unspecified) | 9.2%
CC(=O)C1=CCC(c2ccccc2)N(S(=O)(=O)c2ccc(C)cc2)C1 (stereo unspecified) | -3.9%
CC(=O)NNc1cc(=O)c2c(=O)n(C)c(=O)n(C)c2[nH]1 | 21.9% (active)
N#Cc1cccc(CN2CCC(=O)N(CCO)CC2)c1 | 21.1% (active)
Cc1nnc(SC(C)C(=O)Nc2ccc(S(=O)(=O)NC3CCCCC3)cc2)s1 (stereo unspecified) | 25.4% (active)
COC(C[C@@H](O)C[C@H](O)[C@H](C)OCc1ccccc1)OC | -8.8%
Cc1ccccc1CCN(CC(=O)NC1CCCCC1)C(=O)c1csnn1 | -9.2%
O=C(NCCCc1ccccc1)C1CCC(=O)N(CCc2ccc(Cl)cc2)C1 (stereo unspecified) | 8.8%
O=C(OCc1ccc([N+](=O)[O-])cc1)C1CC(=O)N(Cc2ccccc2Cl)C1 (stereo unspecified) | -11.4%
CC(C)C(C(=O)NCc1ccco1)N(CC1CCCO1)C(=O)CNS(=O)(=O)c1ccc(F)cc1 (stereo unspecified) | 15.8%
Cc1ccc(CC2CC(=O)N(c3cc(C)ccc3C)C2=O)cc1 (stereo unspecified) | 50% (active)

Compound | inhibition
CCOC(=O)c1c(/N=C/C2C(=O)CC(C)(C)CC2=O)sc(C)c1C | -41.2%
O=c1[nH]c2ccccc2n1C1CCN(CCOc2ccccc2)CC1 | -8%
O=C(CNC(=O)c1n[nH]c2ccccc12)Nc1cc(Cl)ccc1Cl | 3.5%
Cc1cc(NC(=O)CSc2nc(=O)cc(N)n2-c2ccc(F)cc2)no1 | 8.7%
CC(=O)N1c2ccc(S(=O)(=O)N3CCC(C(=O)NC4CCCC(C)C4C)CC3)cc2CC1C (stereo unspecified) | 1.3%
CC(C)C1Cc2[nH][nH]c(=O)c2C(c2ccc(Cl)cc2)O1 (stereo unspecified) | -4.6%
COc1ccccc1C(=O)COC(=O)CNS(=O)(=O)c1ccc(NC(C)=O)cc1 | 5.5%
Cc1nonc1NC(=O)c1oc2ccccc2c1C | 7.8%
O=C1/C(=C/c2cccs2)CCC1C1CCCC1 (stereo unspecified) | 2.8%
CCOc1cc(CNCCN(C)C)c(Cl)cc1OCC(=O)NCCc1ccccc1 | -1.5%
Cc1cc2c(cc1C)N(C(=O)CN1C(=O)c3ccccc3C1=O)C(C)(C)c1ssc(=S)c1-2 | 23.1% (active)
COc1ccc(NC(=O)c2oc3ccc(S(=O)(=O)N4CCOCC4)cc3c2C)cc1 | 13.1%
Cc1ccc(C=O)c([B-](F)(F)F)c1 | -8.7%
CCOC(=O)N1CCN(CC(=O)n2c(C)c(C)c3ccccc32)CC1 | 4.2%
O=C(CSc1n[nH]c(-c2cccnc2)n1)Nc1ccnc2ccccc12 | -6.1%
CCOC(=O)CSc1nccc(N(C)C)c1C#N | 25.2% (active)
O=C(c1c(F)cccc1Cl)N1CCN(S(=O)(=O)c2ccc3c(c2)OCCCO3)CC1 | 2.8%
CCN(CC(=O)Nc1ccc(OC)cc1)C(=O)c1ccc(=O)n(Cc2ccccc2)n1 | 4.7%
COc1ccc(Cl)cc1NC(=O)NC(C)C(C)(C)C (stereo unspecified) | -1.8%
CCOc1cnc(C(=O)NNC(=O)c2ccccc2Br)o1 | 6.1%
CCN(CC(=O)N1CCCC1)S(=O)(=O)c1ccc(F)cc1 | 9.2%
COc1ccccc1NC(=O)COC(=O)CNC(=O)C1CCCCC1 | 9.6%
Cc1ccc(S(=O)(=O)N2CCC(=O)N([C@H](COCc3ccccc3)Cc3ccccc3)CC2)cc1 | -15.7%
COc1ccc(CCc2nc(-c3cccs3)no2)cc1 | -5.8%

Compound | inhibition
COc1cccc(NC(=O)N2CCC(NC(=O)C(Cc3cccc(C)c3)NC(C)=O)CC2)c1 (stereo unspecified) | 9.8%
CCOC(=O)c1ccn(S(=O)(=O)c2ccc(C)cc2)c1-c1ccccc1 | -9.6%
Cc1ccc(F)c(S(=O)(=O)NC(=O)C2(C)CCN2C(=O)CCc2cccs2)c1 (stereo unspecified) | 0.1%
CCOC(=O)N1CCN(C(c2ccnc3ccccc23)c2nnnn2-c2c(C)cccc2C)CC1 (stereo unspecified) | -13.7%
CC(C)Cn1cnc2c(SCc3ccc(Cl)cc3)nc(N)nc21 | 20.8% (active)
CCOC(=O)C1(C)CCCN(C(=O)c2cccc(Cl)c2)C1 (stereo unspecified) | 20% (active)
Cc1sc(NC(=O)C2C3CCC(O3)C2C(=O)O)c(C(=O)OC(C)C)c1-c1ccc(Cl)cc1 (stereo unspecified) | 21% (active)
O=C(Cn1cc(C(F)(F)F)ccc1=O)Nc1ccc2c(c1)OCCO2 | -9.1%
COc1ccccc1NC(=S)N1CCC(NC(=O)C23CC4CC(CC(C4)C2)C3)CC1 | -1.5%
COc1ccccc1N(CC(=O)N1CCCCC1)S(=O)(=O)c1ccccc1 | -3.8%
COc1cccc(CNC(=O)CN(C)S(=O)(=O)c2ccc3c(c2)c(=O)n(C)c(=O)n3C)c1 | -1.6%
Cc1ccc(C2=Nc3c(ccc4ccccc34)C(c3ccncc3)=NN2)cc1 | 25.8% (active)
CCOC(=O)C1=C(N)N2C(=O)C(C)SC2=C(C(=O)OCC)C1c1cc(OC)c(OC)c(OC)c1 (stereo unspecified) | 6.5%
COc1ccc(-c2nonc2NC(=O)c2oc3ccc(F)cc3c2C)cc1OC | 30.3% (active)
CCc1ccccc1NC(=O)CN(C)S(=O)(=O)c1ccc2c(c1)c(=O)n(C)c(=O)n2C | 7.6%
O=C1N[C@H](Cc2c[nH]c3ccccc23)COC(=O)[C@H](Cc2ccc(F)cc2)C/C=C\C[C@H]1CC(=O)N(CCO)Cc1ccccc1 | 22.7% (active)
COC(=O)CCCC1=CC2=CC(=O)C(C)(OC(=O)c3cccs3)C(=O)C2=CN1CC1CC1 (stereo unspecified) | 36.2% (active)
COc1ccc(CN(C)C(=O)Cc2c[nH]c3ccccc23)c(OC)c1OC | -1.4%
CCC(=O)NNc1cc(=O)c2c(=O)n(C)c(=O)n(C)c2[nH]1 | 1.9%
O=C(CN(C(=O)c1csnn1)c1ccc(Br)cc1)NC1CCCC1 | 3.2%
O=C(CCNC(=O)c1ccccc1Cl)NN=Cc1ccco1 | 10.2%
O=C(C1CCCN1S(=O)(=O)c1ccc(Br)cc1)N1CCOCC1 (stereo unspecified) | 6.9%
Cc1c(CCO)c(=O)n(-c2ccccc2)n1S(=O)(=O)c1ccc(F)cc1 | -66%
Cc1noc(C)c1CSCC(=O)Nc1ccc(Br)cc1Cl | 12.2%
